Screens as filed in PubChem BioAssay.
Pf Dd2 inh – qHTS Primary assay for Inhibitors of Plasmodium falciparum Dd2 growth in vitro; actives 4.3% (n = 120,000); P. falciparum Dd2 growth, SYBR Green, 72 h; Potency, µM (highest dose often 28.9 µM), without a hit: at the top dose activity, negative = inhibition, usual class: inhibitors; AID 1347417, 2020; active means well fitted inhibition curve with a large enough effect;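 further: plate controls were DMSO vehicle for no effect and reference drug for full effect; nearly all actives have a fitted effect of over 65% in size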
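Infected erythrocytes (Dd2, 0.3% parasitemia, 2.5% hematocrit final) are added to compound in RPMI-1640/Albumax II medium, grown 72 h at 37C in low oxygen, then lysed with saponin/Triton-X containing SYBR Green and read by fluorescence.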
* = called active by the depositor; i = inactive; [ ] = another dose, or the depositor's remark. This is one part of a sample in which hits are shown more often than they occur. Potency means the concentration at half of the fitted maximal effect.

SMILES	Pf Dd2 inh
COCc1cn(C[C@H]2C[C@@H](NCc3nccn3C)[C@H](O)[C@@H]2O)nn1	17.5%
Cc1ccc(C)c(NC(=O)Cn2c(=O)c(-c3noc(C)n3)c3n(c2=O)CCCC3)c1	i
OCc1cn(CC2CCN(c3ncnc4nc[nH]c34)CC2)nn1	-14.8%
c1cc(-c2nnc(C3CNCC34CCOCC4)o2)ccn1 (stereo not drawn)	4.2%
COc1ccc(-c2nc(C)nc3c2CCN(Cc2cc(C)on2)CC3)cc1	-12.7%
CCOc1ccccc1NC(=O)N1CCC(Cc2nc(-c3ccccc3)n[nH]2)C1 (stereo not drawn)	i
COCCN1C(=O)c2ccccc2C(C(=O)Nc2ccccc2O)C12CCCC2 (stereo not drawn)	i
COc1ccccc1-c1nc2cnccn2c1NCCC(=O)Nc1ccc2c(c1)OCO2	i
COc1ccc(Cl)cc1NC(=O)CN1C(=O)NC2(CCOCC2)C1=O	33.2%
Cc1ccc(S(=O)(=O)c2cn(C)c3cc(N4CCN(c5ccccc5)CC4)c(F)cc3c2=O)cc1	-24.2%
CN1CC(=O)N(c2ccccc2F)Cc2c1ncnc2N1CCN(c2ncccn2)CC1	-14.3%
O=C(CCC1CCN(C(=O)c2ccccc2)CC1)Nc1ccc(F)c(F)c1	i
O=S(=O)(Nc1nc2n(n1)C(c1ccc(F)cc1)C=C(c1ccc(Cl)cc1)N2)c1ccccc1 (stereo not drawn)	11.3%
CCOC(=O)C1CCCCN1C(=O)c1cn(C(c2ccccc2)c2ccccc2)nn1 (stereo not drawn)	-13.5%
COc1cccc([S+](=O)([O-])N2CCc3nc(C4CC4)nc(-c4ccc(Cl)cc4)c3CC2)c1	12.6µM*
CC(C)N1CC2CCC(C1)N2Cc1cccc(C#N)c1	-8.4%[44.1 µM]
O=C(NCc1ccc2nonc2c1)[C@@]12CNC[C@@H]1CN(C1CCCC1)C2	7.94µM*
O=C(c1ccoc1)N1CCN2CCS(=O)(=O)N(C3CC3)C(=O)C2C1 (stereo not drawn)	i
O=C(Cc1cccc(Cl)c1)N1CCC(n2cc(-c3nc(-c4ccccc4)no3)nn2)C1 (stereo not drawn)	138.4%
O=C(Nc1cccnc1)c1ccnc(-c2nnc3ccc(N4CCOCC4)nn23)c1	-24.4%[44.1 µM]
O=S(=O)(N[C@H]1CO[C@H]2[C@@H]1OC[C@@H]2n1nnnc1Oc1cccc(N2CCOCC2)c1)c1cccs1	0.8%
O=C(Cc1ccc(F)cc1)NC1CCN(c2ccc(F)cc2)C1=O (stereo not drawn)	i
COc1ccc(Nc2cnc3ccc(-c4cccc(CO)c4)nn23)cc1	i
COc1ccc(C(=O)N2CCc3nc(C4CC4)nc(-c4ccc(Cl)cc4)c3CC2)cc1	10µM*
Cc1ccc(CNC(=O)Cn2cccc2-c2nc(-c3ccc4c(c3)OCO4)no2)cc1	12.8%
SMILES	Pf Dd2 inh
CCc1nc2c(c(-c3ccc(OC)cc3)n1)CCN(C(=O)c1ccccc1OC)CC2	-9.5%
CC1=C[C@@H](CNCCN2CCOCC2)[C@H](C(C)C)C[C@H]1Cc1nnc(-c2ccccc2)o1	3.98µM*
CCOc1ncccc1C(=O)N1CCC(Cc2cccc(C(N)=O)c2)C1 (stereo not drawn)	1.9%
Cn1cc(CN2CCN(C(c3ccccc3)c3ccccc3)CC2)cc1C#N	3.16µM*
Cc1ccc(N2C(=O)N(Cc3cccc(Cl)c3)c3ccccc3S2(=O)=O)cc1	-7.1%
COCCNC(=O)c1cc(C2CC2)nc2c1c(C1CCCNC1)nn2C (stereo not drawn)	11.6%
CCCC1(CO)CCCN(Cc2nc(C)no2)C1 (stereo not drawn)	-10.2%
O=[S+]([O-])(Nc1nncs1)c1ccc2c(c1)OCCN(Cc1nccs1)C2	i
COCCn1cnc2ccc(-c3cccc(O)c3)nc2c1=O	-7.9%[44.1 µM]
O=C(c1ccccn1)N1CC2(Cc3ccccc3NC2=O)C1	12.6%[44.1 µM]
CC(=O)Nc1cccc(-c2csc(CN3CCCC(C)(NC(C)=O)C3)c2)c1 (stereo not drawn)	i
O=C(Nc1ncc(-c2cccc(F)c2)c2c1OCC2)c1ccncc1	i
CO[C@H]1C[C@@H](O)C12CCN(C(=O)CCc1ccc(-c3cccs3)o1)CC2	-4.0%
Cc1nc(-c2c3n(c(=O)n(CC(=O)Nc4ccc(C)c(C)c4)c2=O)CCCCC3)no1	52.8%
O=C(NC1CCN(c2cc(-c3cccs3)[nH]n2)CC1)c1ccc(F)cc1Cl	i
CCC1=Nc2cc(C(=O)NCc3ccc(F)cc3)ccc2Sc2ccc(C)cc21	5.62µM*
Cc1cc(CN2CCc3nc(C(C)C)nc(-c4ccc(Cl)cc4)c3CC2)no1	8.91µM*
CNC(=O)[C@@H]1CN(C(=O)CCc2ccccc2OC)C[C@H]1c1n[nH]c(C)n1	-0.6%
